This note sets out measurements from PubChem BioAssay AID1347172 (National Center for Advancing Translational Sciences (NCATS), 2019).

Inconclusive results are not listed. Entries that show only a call come without a potency. Active and inactive are the calls of the source. Calls follow the shape of the dose curve; as a rule, active = well fitted inhibition curve with a large enough effect; inconclusive = small, poorly fitted or top-dose-only effect; inactive = flat fitted curve, though single readings scatter.

A short description of the test: Secondary qRT-PCR qHTS assay for selected Zika virus inhibitors. The settings on record: Vero cells ZIKV infection, NS5 RNA qRT-PCR, 24 h; series mostly up to 32.6 µM. An excerpt:
Assay Submitters (PI): Avindra Nath, Ph.D., National Institute of Neurological Disorders and Stroke (NINDS), Bethesda, MD Radhakrishnan Padmanabhan, Ph.D., Georgetown University (GU), Washington D.C. Zika Virus causes congenital defects, including microcephaly and is associated with Guillain-Barre syndrome, eningoencephalitis and myelitis in infected adult. […] Using a target-based approach, we hope to establish a screening paradigm to uncover novel, cell-active NS2B-NS3 protease (Zika Virus) specific inhibitors from NCATS' collection of small molecules using qHTS. […] Four assay panel was created to identify potential Zika Virus inhibitors. Namely, (1) GU unlinked NS2B-NS3 AMC tagged protease qHTS, (2) GU unlinked NS2B-NS3 Rhodamine tagged protease qHTS, (3) NINDS linked NS2B-NS3 AMC tagged protease qHTS, (4) NINDS linked NS2B-NS3 Rhodamine tagged protease qHTS. Inhibitors of the Zika virus primary screens are confirmed using qRT-PCR secondary assays, qRT-PCR mCherry orthogonal assay, and qRT-PCR viability counterscreen. Early Translation Branch (ETB) National Center for Advancing Translational Sciences (NCATS), Rockville, MD National Institute of Health (NIH), Bethesda, Maryland
384-well ZIKV qRT-PCR Assay: Vero cells were treated with the indicated compounds at different concentrations, infected with ZIKV (MOI=1) and incubated at 37 degrees C for 3 hours to permit virus invasion. After 3 hr, supernatant was removed, and cells were washed once to remove extracellular virus. After a further 21 hr incubation, infected cells were washed three times with cold PBS (4 degrees C). Plates were then process using the TaqmanGene Expression Cells-to-Ct Kit (ThermoFisher Scientific) following the manufactures protocol. Primers directed to the NS5 sequence (F-[…]; R-GCTCGGCCAATCAGTTCA) along with Taqman probe (FAM-[…]-BHQ; Biosearch Technologies) were used to quantify drug inhibition of viral load. Reactions were run at initial 95 degrees C for 10 min, then 40 cycles of 95 degrees C for 20 sec and 60 degrees C for 40 sec using a LightCycler 480 (Roche). Relative viral copy numbers were generated by normalizing to cells treated with vehicle.
On the technique in general: Real-time PCR tracks product formation cycle by cycle.
Take `C[C@]12CC[C@@H]3c4ccc(OC(=O)N(CCCl)CCCl)cc4CC[C@H]3[C@@H]1CC[C@@H]2O`: the Potency result was “inactive”. For `CN(C)[C@@H]1C(=O)C(C(N)=O)=C(O)[C@@]2(O)C(=O)C3=C(O)c4c(O)ccc(Cl)c4[C@@](C)(O)[C@H]3C[C@@H]12` the value was “inactive”; for `CN(C)[C@@H]1C(=O)C(C(N)=O)=C(O)[C@@]2(O)C(=O)C3=C(O)c4c(O)cccc4[C@@](C)(O)[C@H]3C[C@@H]12`, “inactive”; for `Oc1c(Cl)c(Cl)c(Cl)c(Cl)c1Cl`, “inactive”. For `O=C(Nc1ccc(Br)cc1)c1cc(Br)cc(Br)c1O` the value was 22.4 µM (active).
